Sampled rows, rich in hits. Any-hit rate of the full collection: about 3.8%.
PAFAH2 FP inh: PAFAH2 (human) inhibition; Q99487; recombinant PAFAH2, FP-rhodamine activity probe, fluorescence polarization; inhibition, % at 3.39 µM; hit rate 0.99% among 340,000;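 active means inhibition above the mean over all tested compounds plus 3 SD, cut at about 30% in these data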;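 further: inhibitors block probe labeling of enzyme so polarization drops; 0% = enzyme with DMSO and 100% = wells lacking PAFAH2 protein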
Pemphigus Ab inh: human desmoglein-3 autoantibody binding inhibition; P32926; DSG3-coupled beads, scFv-anti-DSG3-GFP binding, flow cytometry; hits give low values; binding (percent of control), % at 10 µM; hit rate 0.48% among 310,000;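 active means binding more than 3 SD below its plate's average and above zero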;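 further: hits lower antibody fragment binding to DSG3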
M18AAP inhibitor: blocks P. falciparum M18 aspartyl aminopeptidase; recombinant PfM18AAP, H-Glu-NHMec fluorogenic cleavage; inhibition, % at 7.35 µM; hit rate 1.2% among 290,000; AID 1822;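 active means inhibition above the campaign mean inhibition over all tested compounds plus 3 SD, cut at about 28% in these data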;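 further: 0% = plate median of test compound wells and 100% = 2 mM ZnCl2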
PAFAH1B2 FP inh: blocks human PAF acetylhydrolase 1b catalytic subunit 2. P68402. recombinant PAFAH1B2, FP-rhodamine activity probe, fluorescence polarization. inhibition, % at 3.39 µM. hit rate 1.2% among 340,000. AID 492953;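 active means inhibition above the mean of all tested compounds plus 3 SD, cut at about 24% in these data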;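 further: 0% = enzyme with DMSO and 100% = wells lacking PAFAH1B2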
PAFAH1B3 FP inh: inhibitors of human PAFAH1B3. inhibition, % at 3.39 µM. Q15102. AID 492972. hit rate 0.28% among 340,000. recombinant PAFAH1B3, FP-rhodamine probe, fluorescence polarization;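 active means inhibition above the screen-wide average of all tested compounds plus 3 SD, cut at about 25% in these data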;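 further: 0% = enzyme with DMSO only and 100% = wells lacking PAFAH1B3 protein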
Target sequence (Q15102 whole entry, looked up): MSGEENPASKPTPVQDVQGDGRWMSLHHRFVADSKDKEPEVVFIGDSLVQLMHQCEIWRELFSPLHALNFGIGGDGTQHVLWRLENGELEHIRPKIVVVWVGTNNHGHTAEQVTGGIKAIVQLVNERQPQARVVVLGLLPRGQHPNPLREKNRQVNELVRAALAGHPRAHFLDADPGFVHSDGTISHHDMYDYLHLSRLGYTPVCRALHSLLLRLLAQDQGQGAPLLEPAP
pPAFAH FP inh: inhibitors of human plasma PAF acetylhydrolase (pPAFAH). Q13093. recombinant pPAFAH, FP-rhodamine probe fluorescence polarization. inhibition, % at 3.39 µM. hit rate 1.5% among 330,000. AID 463082;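 active means inhibition above the mean inhibition across the screen plus 3 SD, cut at about 25% in these data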;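 further: inhibitors block binding of the rhodamine activity-based probe so polarization drops; 0% = enzyme with DMSO and 100% = wells lacking pPAFAH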
PAFAH1B3 conf FP: PAFAH1B3 (human) inhibition, confirmed | shares compounds with PAFAH1B3 FP inh | recombinant PAFAH1B3, FP-Rh activity-based probe, fluorescence polarization | hit rate 30% among 390 | inhibition, % at 3.39 µM | AID 493032;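 active means average inhibition over triplicate runs above the hit cutoff set in the earlier primary screen, cut at about 25% in these data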;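 further: 0% = enzyme with DMSO and 100% = wells lacking PAFAH1B3 protein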
The depositor's hits bear a star; . = no result given.

SMILES	PAFAH2 FP inh	Pemphigus Ab inh	M18AAP inhibitor	PAFAH1B2 FP inh	PAFAH1B3 FP inh	pPAFAH FP inh	PAFAH1B3 conf FP
COCCN(C(=O)COC(=O)c1c(C)nn(-c2ccccc2)c1C)c1c(N)n(Cc2ccccc2)c(=O)[nH]c1=O	.	104	.	.	.	.	.
COc1ccc(C(c2c(C)[nH]n(C(N)=S)c2=O)C(C#N)C#N)cc1 (configuration not stated)	0	99	17	2	-1	-1	.
Cc1cccc(CNC(=O)C2CCC(=O)N(C3CC3)C2)c1 (configuration not stated)	5	112	1	2	-2	3	.
COc1ccc(-c2cc(CNS(=O)(=O)c3ccccc3)on2)cc1	5	104	-12	0	3	4	.
COc1ccccc1NS(=O)(=O)c1cccc(C(=O)NCC(c2ccc(F)cc2)N2CCOCC2)c1 (configuration not stated)	-2	106	.	2	32*	6	9
O=C1C(=O)c2c(ccc3ccccc23)-c2ccccc21	29	82	.	11	56*	.	17
O=C(NCc1ccccc1)C12CC3CC(CC(C3)C1)C2	1	.	2	12	13	-6	.
O=C(COC(=O)c1cc(-c2cccc3ccccc23)nc2ccccc12)NC1CCS(=O)(=O)C1 (configuration not stated)	25	83	-1	21	29*	15	14
O=[N+]([O-])c1cc(S(=O)(=O)N2CCCC2)ccc1O	4	95	-11	-1	-9	3	.
Nc1cnccc1C(=O)O	16	101	9	13	28*	18	19
CC(=O)N(Cc1ccc(F)cc1)C1=C(NCc2ccccc2)C(=O)c2ccccc2C1=O	8	.	-8	11	42*	.	25
O=C(/C=C/c1ccccc1)NC(=S)Nc1ccccc1	-5	99	3	4	2	0	.
COC(CN(C)C(=O)C1CCC(CNS(=O)(=O)c2ccccc2)CC1)OC (configuration not stated)	1	98	4	5	3	8	.
O=[N+]([O-])c1ccc(O)c(-c2nn[nH]n2)c1	-2	104	19	11	28*	1	26*
Cc1[nH]n(-c2ccccc2)c(=O)c1N=Nc1c(O)cc(S(=O)(=O)N(C)C)c2ccccc12	22	93	.	16	27*	22	11
CCOC(=O)c1ccc(-n2c(CCC(=O)O)ccc2-c2cccs2)cc1	4	106	2	-4	5	8	.
O=Cc1ccc(O)c2ncccc12	10	106	4	10	29*	.	25
Brc1ccc(-c2csc(Nc3nc(-c4ccc(Br)cc4)cs3)n2)cc1	16	108	2	17	34*	2	22
Cc1[nH]c2ccccc2c1/C=N/Nc1nc(N2CCCCC2)nc(N2CCCCC2)n1	-10	.	5	12	26*	8	9
O=C(COC(=O)c1ccc([N+](=O)[O-])s1)Nc1ncc(C(F)(F)F)cc1Cl	25	95	-1	11	30*	14	10
Cn1c2ccccc2c(=O)c2ccc(C#Cc3ccc(N)cc3)cc21	-13	91	8	2	35*	24	17
CCCN1CCCc2cc(CN)ccc21	10	94	14	1	30*	21	16
CCOC(=O)c1sc(Nc2nc3ccc(OC)cc3s2)cc1C	-6	106	2	7	9	5	.
Cc1oc2cc(O)cc(C)c2c(=O)c1-c1cnn(-c2ccccc2)c1	7	105	0	2	6	-1	.
CCOC(=O)C1CCN(c2nc(N)c3c(N)nc(SCC(=O)O)cc3c2C#N)CC1	7	101	17	19	37*	.	20
Nc1ccc(-c2nc3cc([N+](=O)[O-])ccc3o2)cc1	1	102	-7	2	5	-2	.
COc1cccc(CN2CC(C(=O)NCc3ccc(Cl)s3)CCC2=O)c1 (configuration not stated)	3	97	-8	7	8	.	.

Compound activity deposited in PubChem by several laboratories.
